Reference: the supplement of paper PMC10849652
Targets with a hit are over-represented here; the source holds about 7,900 in all. About 0.6% of all pairs of compound and target were hits.

Legend:
Assay in all cases: log2 fold change, soluble protein after heating vs DMSO (PISA); higher = thermal stabilisation; K562 cells, 10 uM, 30 min; active = over 0.2 and 3.5 SD of the protein, either way, in both replicates (recomputed)
[1] = compound: C#Cc1cccc(Nc2ncnc3cc(OCCOC)c(OCCOC)cc23)c1 [erlotinib]
Outline: (§1)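 Thermal stability values are relative to control samples and come from duplicates. They are expressed as log2 fold changes. For measurement, K562 cells (2×10^6 cells/mL) received 10 μM compound for 30 min, and aliquots were heated for 3 min over 48°C-58°C, pooled, and extracted at 4°C in PBS with 0.5% NP-40. Soluble protein, the supernatant after 21,000xg for 90 min, was quantified by TMTpro 16plex LC-MS/MS with equalised channel sums.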

[2] = compound: C/C(=N\NC(=O)C1=CC(=CC=C1)S(=O)(=O)N2CCOCC2)/C3=C(C=CC(=C3)Cl)O
Outline: as §1

[3] = compound: C1=CC(=C(C=C1Cl)C2=NC3=NC=CN=C3C(=N2)NC4=CC=NC=C4)F
Outline: as §1

[4] = compound: C1=CC(=CC=C1C2=NC3=C(N2)C=C(C=C3)C(=O)N)OC4=CC=C(C=C4)Cl
Outline: as §1

[5] = compound: C1=CC2=C(C=CC(=C2)/C=C\3/C(=O)NC(=NCC4=CC=CS4)S3)N=C1
Outline: as §1

[6] = compound: C1=CC2=NC=CN=C2C=C1/C=C/3\C(=O)NC(=O)S3
Outline: as §1

[7] = compound: C1=CC=C(C=C1)C2=NC(=C(N2)C3=CC=NC=C3)C4=CC(=C(C=C4)Cl)O
Outline: as §1

[8] = compound: C1=CC=C2C(=C1)C3=NNC4=CC=CC(=C43)C2=O
Outline: as §1

[9] = compound: C1CCN(C1)C(=O)NC2=CC=CC(=C2)NC3=NC=C(C(=N3)NCCC4=CN=CN4)Br
Outline: as §1

[10] = compound: C1CN(CCC1(CC2=CC=C(C=C2)Cl)N)C3=NC=NC4=C3C=CN4
Outline: as §1

Measured: log2 fold change

VPS16 (UniProt Q9H269)
UniProt Q9H269, sequence (Q9H269 whole entry, looked up): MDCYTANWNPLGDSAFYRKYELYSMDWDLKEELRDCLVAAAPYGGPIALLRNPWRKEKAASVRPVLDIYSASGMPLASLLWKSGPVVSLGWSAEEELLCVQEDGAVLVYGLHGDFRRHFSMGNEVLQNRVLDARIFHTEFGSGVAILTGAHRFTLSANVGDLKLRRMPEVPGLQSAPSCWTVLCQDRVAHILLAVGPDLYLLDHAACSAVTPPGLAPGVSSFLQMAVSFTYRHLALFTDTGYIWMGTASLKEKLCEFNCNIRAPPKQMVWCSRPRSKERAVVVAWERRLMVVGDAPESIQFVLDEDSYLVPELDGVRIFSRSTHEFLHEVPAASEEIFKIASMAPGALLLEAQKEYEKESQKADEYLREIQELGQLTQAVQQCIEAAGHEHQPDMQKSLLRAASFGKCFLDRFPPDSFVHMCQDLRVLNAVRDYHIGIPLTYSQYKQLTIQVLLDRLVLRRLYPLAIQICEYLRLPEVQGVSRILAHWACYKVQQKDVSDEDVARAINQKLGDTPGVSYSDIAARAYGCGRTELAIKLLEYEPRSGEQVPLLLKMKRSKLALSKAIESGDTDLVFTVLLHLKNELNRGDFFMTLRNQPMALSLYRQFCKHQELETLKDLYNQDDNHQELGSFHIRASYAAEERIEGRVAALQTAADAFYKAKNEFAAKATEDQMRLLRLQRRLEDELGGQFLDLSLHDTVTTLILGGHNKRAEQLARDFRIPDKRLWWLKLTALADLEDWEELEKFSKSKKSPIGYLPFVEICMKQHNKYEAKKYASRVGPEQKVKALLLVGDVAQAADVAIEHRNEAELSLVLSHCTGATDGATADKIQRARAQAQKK
inactive: [1] 0.104 | [2] 0.128 | [3] -0.004 | [4] -0.034 | [5] 0.093 | [6] 0.087 | [7] -0.031 | [8] -0.018 | [9] -0.007 | [10] -0.128

TMEM179B (UniProt Q7Z7N9)
inactive: [1] 0.042 | [2] -0.016 | [3] 0.073 | [4] 0.032 | [5] -0.009 | [6] 0.034 | [7] -0.107 | [8] -0.032 | [9] -0.165 | [10] -0.005

TMEM9 (UniProt Q9P0T7)
UniProt Q9P0T7, sequence (Q9P0T7 whole entry, looked up): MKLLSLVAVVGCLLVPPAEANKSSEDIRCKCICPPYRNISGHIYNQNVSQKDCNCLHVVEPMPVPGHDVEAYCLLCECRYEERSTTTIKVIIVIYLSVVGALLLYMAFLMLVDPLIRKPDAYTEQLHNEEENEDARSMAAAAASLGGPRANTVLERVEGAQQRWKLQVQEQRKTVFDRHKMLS
inactive: [1] 0.014 | [2] 0.008 | [3] 0.254 | [4] -0.021 | [5] -0.034 | [6] -0.117 | [7] 0.037 | [8] -0.004 | [9] -0.053 | [10] -0.025

USP25 isoform 3 (UniProt Q9UHP3)
inactive: [1] 0.007 | [2] 0.086 | [3] 0.02 | [4] 0.002 | [5] 0.028 | [6] 0.005 | [7] -0.024 | [8] 0.011 | [9] -0.038 | [10] 0.043

TXNRD1 (UniProt Q16881)
inactive: [1] 0.021 | [2] 0.049 | [3] 0.057 | [4] -0.006 | [5] 0.009 | [6] 0.074 | [7] 0.027 | [8] 0.019 | [9] 0.005 | [10] 0.046

VDAC1 (UniProt C9JI87)
inactive: [1] 0.277 | [2] -0.05 | [3] 0.095 | [4] -0.01 | [5] 0.13 | [6] 0.124 | [7] 0.091 | [8] -0.04

TTC4 (UniProt O95801)
UniProt O95801, sequence (O95801 whole entry, looked up): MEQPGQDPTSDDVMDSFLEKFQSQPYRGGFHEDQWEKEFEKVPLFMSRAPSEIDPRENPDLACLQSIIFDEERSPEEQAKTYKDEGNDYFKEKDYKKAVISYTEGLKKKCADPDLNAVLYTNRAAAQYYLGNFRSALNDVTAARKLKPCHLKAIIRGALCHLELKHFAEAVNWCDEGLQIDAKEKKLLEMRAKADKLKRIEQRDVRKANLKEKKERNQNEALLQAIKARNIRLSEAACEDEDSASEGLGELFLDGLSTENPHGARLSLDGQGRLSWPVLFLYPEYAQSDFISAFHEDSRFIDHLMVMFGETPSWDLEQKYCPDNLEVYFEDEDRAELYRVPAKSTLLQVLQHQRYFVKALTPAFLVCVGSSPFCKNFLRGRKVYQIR
inactive: [1] 0.094 | [2] 0.081 | [3] 0.016 | [4] 0.005 | [5] 0.061 | [6] -0.007 | [7] 0.081 | [8] 0.025 | [9] -0.057 | [10] -0.018

TOMM5 isoform 2 (UniProt Q8N4H5)
inactive: [1] -0.115 | [2] 0.063 | [4] 0.134 | [5] 0 | [6] 0.052 | [7] -0.123 | [8] -0.003 | [9] -0.038 | [10] -0.047
active: [3] 0.378

TRMT10C (UniProt Q7L0Y3)
inactive: [1] -0.015 | [2] 0.066 | [3] 0.09 | [4] 0.062 | [5] 0.009 | [6] -0.007 | [7] 0.036 | [8] 0.036 | [9] -0.008 | [10] 0.009

TNFAIP8 isoform 4 (UniProt O95379)
UniProt O95379, sequence (O95379 whole entry, looked up): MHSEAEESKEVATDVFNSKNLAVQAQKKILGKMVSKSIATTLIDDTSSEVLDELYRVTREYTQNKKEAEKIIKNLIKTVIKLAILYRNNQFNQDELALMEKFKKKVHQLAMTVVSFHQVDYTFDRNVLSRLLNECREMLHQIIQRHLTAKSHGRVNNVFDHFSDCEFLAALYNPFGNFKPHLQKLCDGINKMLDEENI
inactive: [1] 0.019 | [2] 0.071 | [3] 0.087 | [4] -0.028 | [5] 0.039 | [6] 0.017 | [7] -0.015 | [8] -0.07 | [9] 0.003 | [10] 0.023

VPS39 (UniProt Q96JC1)
inactive: [1] -0.006 | [2] 0.08 | [3] -0.005 | [4] 0.022 | [5] 0 | [6] 0.023 | [7] -0.014 | [8] -0.046 | [9] 0.01 | [10] 0.054

VPS33A (UniProt Q96AX1)
inactive: [1] 0.025 | [2] 0.035 | [3] -0.054 | [4] -0.01 | [5] 0.057 | [6] 0.013 | [7] 0.005 | [8] -0.023 | [9] -0.051 | [10] -0.083

UBA1 (UniProt P22314)
inactive: [1] 0.1 | [2] 0.166 | [3] 0.074 | [4] -0.024 | [5] 0.114 | [6] -0.004 | [7] 0.065 | [8] 0.023 | [9] -0.034 | [10] -0.175

VPS50 (UniProt Q96JG6)
inactive: [1] 0.008 | [2] 0.094 | [3] -0.003 | [4] -0.017 | [5] 0.088 | [6] 0.025 | [7] 0.023 | [8] -0.019 | [9] -0.022 | [10] -0.021

WDR47 (UniProt O94967)
UniProt O94967, sequence (O94967 whole entry, looked up): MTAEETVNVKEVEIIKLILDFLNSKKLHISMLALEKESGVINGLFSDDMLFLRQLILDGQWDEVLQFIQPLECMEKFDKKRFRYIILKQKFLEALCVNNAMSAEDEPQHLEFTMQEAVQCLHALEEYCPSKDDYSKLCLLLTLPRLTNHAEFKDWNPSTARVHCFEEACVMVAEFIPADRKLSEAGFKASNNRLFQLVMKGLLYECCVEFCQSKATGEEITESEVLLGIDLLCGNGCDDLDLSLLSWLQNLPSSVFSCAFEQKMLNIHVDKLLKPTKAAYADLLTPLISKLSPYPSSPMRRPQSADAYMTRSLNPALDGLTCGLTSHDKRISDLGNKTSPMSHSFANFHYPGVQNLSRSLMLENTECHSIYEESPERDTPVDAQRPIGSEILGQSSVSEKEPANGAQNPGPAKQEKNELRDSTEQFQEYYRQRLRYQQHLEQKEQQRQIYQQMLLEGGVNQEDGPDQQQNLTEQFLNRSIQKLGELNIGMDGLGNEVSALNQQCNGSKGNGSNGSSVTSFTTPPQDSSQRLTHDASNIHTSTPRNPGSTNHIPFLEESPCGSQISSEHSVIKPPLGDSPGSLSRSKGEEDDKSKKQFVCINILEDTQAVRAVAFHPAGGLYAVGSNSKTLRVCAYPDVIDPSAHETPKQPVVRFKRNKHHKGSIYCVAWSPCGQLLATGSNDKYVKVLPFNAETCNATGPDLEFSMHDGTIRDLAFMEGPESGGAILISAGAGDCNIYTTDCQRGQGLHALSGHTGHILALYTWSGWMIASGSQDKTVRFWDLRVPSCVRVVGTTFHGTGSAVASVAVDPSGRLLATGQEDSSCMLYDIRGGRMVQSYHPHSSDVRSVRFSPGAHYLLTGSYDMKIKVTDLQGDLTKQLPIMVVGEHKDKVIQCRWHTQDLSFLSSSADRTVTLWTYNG
inactive: [1] 0.038 | [2] 0.065 | [3] -0.014 | [4] -0.002 | [5] -0.002 | [6] 0.06 | [7] 0.047 | [8] 0 | [9] 0.013 | [10] 0.006

UXT isoform 2 (UniProt Q9UBK9)
UniProt Q9UBK9, sequence (Q9UBK9 whole entry, looked up): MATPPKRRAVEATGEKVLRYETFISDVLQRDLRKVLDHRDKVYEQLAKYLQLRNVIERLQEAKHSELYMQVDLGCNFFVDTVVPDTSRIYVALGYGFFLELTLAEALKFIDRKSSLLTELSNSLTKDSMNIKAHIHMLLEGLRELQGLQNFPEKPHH
inactive: [2] -0.263 | [3] 0.078 | [4] 0.113 | [5] 0.061 | [6] -0.044 | [7] -0.053 | [8] 0.012 | [9] -0.036 | [10] -0.086
active: [1] 0.925

TNPO2 (UniProt O14787)
UniProt O14787, sequence (O14787 whole entry, looked up): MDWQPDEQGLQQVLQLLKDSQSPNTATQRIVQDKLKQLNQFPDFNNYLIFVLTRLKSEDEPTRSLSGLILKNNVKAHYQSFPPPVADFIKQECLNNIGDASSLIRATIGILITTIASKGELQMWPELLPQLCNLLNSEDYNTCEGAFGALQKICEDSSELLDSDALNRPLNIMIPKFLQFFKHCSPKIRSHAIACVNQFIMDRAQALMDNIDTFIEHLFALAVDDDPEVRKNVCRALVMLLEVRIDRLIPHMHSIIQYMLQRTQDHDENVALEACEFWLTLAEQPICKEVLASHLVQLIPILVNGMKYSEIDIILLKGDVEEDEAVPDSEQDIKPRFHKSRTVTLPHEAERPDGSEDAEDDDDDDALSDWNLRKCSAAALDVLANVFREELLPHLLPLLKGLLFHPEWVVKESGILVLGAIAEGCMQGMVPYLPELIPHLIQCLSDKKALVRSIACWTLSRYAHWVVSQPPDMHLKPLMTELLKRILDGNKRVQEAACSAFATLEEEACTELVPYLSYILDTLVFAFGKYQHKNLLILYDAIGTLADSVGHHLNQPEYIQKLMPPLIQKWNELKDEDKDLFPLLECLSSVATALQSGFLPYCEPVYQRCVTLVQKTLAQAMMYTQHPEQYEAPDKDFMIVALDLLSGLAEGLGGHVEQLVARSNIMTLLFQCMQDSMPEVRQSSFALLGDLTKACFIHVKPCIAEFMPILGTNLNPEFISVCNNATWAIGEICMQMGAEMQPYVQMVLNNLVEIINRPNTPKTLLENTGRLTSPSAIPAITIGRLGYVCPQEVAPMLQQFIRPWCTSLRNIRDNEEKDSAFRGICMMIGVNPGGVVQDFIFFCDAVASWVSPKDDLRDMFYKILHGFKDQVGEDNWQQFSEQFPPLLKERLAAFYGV
inactive: [1] 0.075 | [2] 0.115 | [3] 0.033 | [4] -0.064 | [5] 0.077 | [6] 0.017 | [7] 0.018 | [8] -0.008 | [9] 0.027 | [10] -0.008

UFD1 isoform 1 (UniProt Q92890)
UniProt Q92890, sequence (Q92890 whole entry, looked up): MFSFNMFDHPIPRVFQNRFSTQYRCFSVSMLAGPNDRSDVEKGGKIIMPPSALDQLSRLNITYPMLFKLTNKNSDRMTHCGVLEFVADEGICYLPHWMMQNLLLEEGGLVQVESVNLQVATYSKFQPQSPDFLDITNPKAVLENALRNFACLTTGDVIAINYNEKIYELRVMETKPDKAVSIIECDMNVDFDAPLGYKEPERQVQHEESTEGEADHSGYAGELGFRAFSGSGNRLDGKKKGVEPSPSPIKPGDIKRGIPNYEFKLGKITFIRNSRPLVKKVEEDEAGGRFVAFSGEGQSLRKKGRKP
inactive: [1] 0.001 | [2] 0.019 | [3] 0.051 | [4] -0.008 | [5] 0.012 | [6] 0.015 | [7] -0.01 | [8] -0.021 | [9] -0.036 | [10] 0.024

VPS37A (UniProt Q8NEZ2)
inactive: [1] 0.127 | [2] 0.113 | [3] -0.042 | [4] -0.097 | [5] -0.054 | [6] 0.059 | [7] 0.098 | [8] 0.044 | [9] 0.036 | [10] 0.008

VPS41 (UniProt P49754)
inactive: [1] -0.022 | [2] 0.076 | [3] -0.049 | [4] -0.018 | [5] 0.086 | [6] 0.056 | [7] 0.004 | [8] 0.031 | [9] 0.043 | [10] -0.058

WASH2P (UniProt Q6VEQ5)
UniProt Q6VEQ5, sequence (Q6VEQ5 whole entry, looked up): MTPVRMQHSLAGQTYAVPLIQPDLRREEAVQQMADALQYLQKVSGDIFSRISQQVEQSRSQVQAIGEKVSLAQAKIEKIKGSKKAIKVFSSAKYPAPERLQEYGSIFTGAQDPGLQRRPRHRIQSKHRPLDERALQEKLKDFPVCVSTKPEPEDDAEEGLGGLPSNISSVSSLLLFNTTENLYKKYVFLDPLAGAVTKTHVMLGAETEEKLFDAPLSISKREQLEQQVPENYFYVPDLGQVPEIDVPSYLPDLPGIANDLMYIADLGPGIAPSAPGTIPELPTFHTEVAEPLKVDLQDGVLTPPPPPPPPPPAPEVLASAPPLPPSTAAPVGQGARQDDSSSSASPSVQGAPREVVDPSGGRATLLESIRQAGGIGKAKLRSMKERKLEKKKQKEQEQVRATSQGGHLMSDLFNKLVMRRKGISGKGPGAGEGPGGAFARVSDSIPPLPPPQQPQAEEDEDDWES
inactive: [1] 0.005 | [2] -0.02 | [3] -0.084 | [4] 0.003 | [5] 0.041 | [6] 0.038 | [7] 0.014 | [8] 0.011 | [9] 0.117 | [10] 0.013

TRAPPC11 (UniProt Q7Z392)
inactive: [1] 0.044 | [2] 0.136 | [3] -0.027 | [4] 0.017 | [5] 0.105 | [6] 0.059 | [7] 0.027 | [8] 0.062 | [9] -0.019 | [10] -0.001

TMEM63B (UniProt Q5T3F8)
inactive: [1] -0.037 | [2] 0.063 | [3] -0.024 | [4] -0.009 | [5] -0.066 | [6] 0.012 | [7] -0.076 | [8] -0.033 | [9] 0.011 | [10] 0.065

XPO6 (UniProt Q96QU8)
inactive: [1] 0.07 | [2] 0.056 | [4] -0.055 | [5] 0.093 | [6] -0.15 | [7] -0.01 | [8] -0.008 | [9] 0.087 | [10] 0.02
active: [3] -0.465

WAPL isoform 3 (UniProt Q7Z5K2)
inactive: [1] 0.031 | [2] 0.017 | [3] 0.048 | [4] -0.037 | [5] 0.057 | [6] 0.144 | [7] 0.059 | [8] -0.012 | [9] -0.217 | [10] -0.062

TRIP10 (UniProt Q15642)
inactive: [1] 0.052 | [2] 0.015 | [3] 0.203 | [4] 0.022 | [5] 0.013 | [6] -0.025 | [7] 0.044 | [8] 0.011 | [9] 0.013 | [10] -0.026

TRMT61A (UniProt Q96FX7)
active: [3] -0.354
inactive: [1] -0.03 | [2] -0.062 | [4] 0.087 | [5] -0.059 | [6] -0.07 | [7] -0.017 | [8] -0.046 | [9] 0.054 | [10] 0.054

WEE1 (UniProt P30291)
UniProt P30291, sequence (P30291 whole entry, looked up): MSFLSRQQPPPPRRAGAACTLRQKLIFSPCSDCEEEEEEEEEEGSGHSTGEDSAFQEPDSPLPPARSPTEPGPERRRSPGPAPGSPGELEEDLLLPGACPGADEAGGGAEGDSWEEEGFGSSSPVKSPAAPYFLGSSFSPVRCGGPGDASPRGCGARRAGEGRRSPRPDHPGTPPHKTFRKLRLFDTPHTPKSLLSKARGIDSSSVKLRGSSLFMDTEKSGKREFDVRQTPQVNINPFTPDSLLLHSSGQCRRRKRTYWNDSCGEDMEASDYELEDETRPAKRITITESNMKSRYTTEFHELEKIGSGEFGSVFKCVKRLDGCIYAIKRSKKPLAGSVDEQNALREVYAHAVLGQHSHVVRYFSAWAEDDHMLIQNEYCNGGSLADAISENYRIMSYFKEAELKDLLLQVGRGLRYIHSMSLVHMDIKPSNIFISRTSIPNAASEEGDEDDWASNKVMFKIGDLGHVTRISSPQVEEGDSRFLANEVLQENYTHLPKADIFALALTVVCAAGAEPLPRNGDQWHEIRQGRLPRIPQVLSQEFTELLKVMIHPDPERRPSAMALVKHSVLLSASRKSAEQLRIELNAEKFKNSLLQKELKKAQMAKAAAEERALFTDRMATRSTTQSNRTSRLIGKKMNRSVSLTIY
inactive: [1] 0.029 | [2] -0.06 | [3] -0.081 | [4] 0.047 | [5] -0.206 | [6] 0.249 | [7] -0.177 | [8] 0.037 | [9] -0.085 | [10] -0.239

WDR37 isoform 2 (UniProt Q9Y2I8)
inactive: [1] 0.039 | [2] 0.006 | [3] -0.097 | [4] 0.012 | [5] -0.026 | [6] -0.204 | [7] 0.006 | [8] -0.144 | [9] 0.01 | [10] -0.088

VARS2, A0A0G2JL52
inactive: [1] 0.012 | [2] 0.006 | [3] -0.002 | [4] 0 | [5] 0.046 | [6] -0.006 | [7] 0.026 | [8] 0.003 | [9] 0.006 | [10] -0.01
